This note sets out measurements from PubChem BioAssay (NCI).

SMILES strings stand for the structures. Compounds without any hit were thinned out: in the full panel of roughly 79,000, 15% have a hit. A number with no mark means an inactive call. Calls of active or inactive are those of the source. Rule as the data show it: active = growth inhibition above about 70%; inactive = the rest.

A short description of test [1]: NCI Yeast Anticancer Drug Screen. Data for the rad50 strain (AID 155).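 Also: 0% = growth of vehicle-only cultures of the same strain.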 Particulars: S. cerevisiae rad50 strain growth inhibition; at 50.0 µM; hits give high values. Put shortly: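 Readout: growth inhibition relative to vehicle-treated cultures. Compound exposure was carried out in a genetically defined yeast strain deficient in DNA damage repair.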
The nature of test [2]: NCI Yeast Anticancer Drug Screen. Data for the mec2-1 strain (AID 157). Particulars: S. cerevisiae mec2-1 strain, at 50.0 µM, hits give high values. Put shortly:
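Vehicle-treated cultures served as reference for growth inhibition of compound-exposed mec2-1 yeast.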

A short description of test [3]: NCI Yeast Anticancer Drug Screen. Data for the sgs1 mgt1 strain (AID 161).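 Also: 0% = growth of cultures given vehicle only.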 Particulars: S. cerevisiae sgs1 mgt1 strain, at 50.0 µM, hits give high values. A digest of the protocol: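 Read-out: growth inhibition vs vehicle controls. Cells: mutant yeast strain deficient in DNA damage repair.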
A short description of test [4]: NCI Yeast Anticancer Drug Screen. Data for the cln2 rad14 strain (AID 165).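 Also: 0% = growth equal to vehicle treated cultures.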 Particulars: S. cerevisiae cln2 rad14 strain, at 50.0 µM, hits give high values. A digest of the protocol: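 Each compound was tested on cln2 rad14 yeast. Inhibition of growth was calculated against vehicle-exposed controls.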
A short description of test [5]: NCI Yeast Anticancer Drug Screen. Data for the bub3 strain (AID 167). Particulars: S. cerevisiae bub3 mutant strain, at 50.0 µM, hits give high values. Put shortly:
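Readout: yeast growth inhibition, expressed relative to vehicle-only wells. The test organism is a mutant strain from a panel with lesions in DNA repair or checkpoint genes.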

Test [6] can be described thus: NCI Yeast Anticancer Drug Screen. Data for the mlh1 rad18 strain (AID 175). Particulars: S. cerevisiae mlh1 rad18 strain growth inhibition; at 50.0 µM; hits give high values. A digest of the protocol: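 Vehicle-treated cultures served as the reference for growth inhibition in a yeast strain carrying DNA damage repair alterations exposed to each compound.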

For `Cc1ccc(S(=O)(=O)N/N=C2/C(=N/NS(=O)(=O)c3ccc(C)cc3)C3CCC2C3)cc1`, the growth inhibition was 6.7% in test [1]; 4.85% in test [2]; -2.75% in test [3]; -29.2% in test [4]; -1.7% in test [5]; -6.45% in test [6].
Take `C=CCc1cc(C(Cc2ccccc2)NC(C)C)cc(OCc2ccccc2)c1OCc1ccccc1` (stereo not given): the growth inhibition in test [1] was 10.1%; in test [2], 11.5%; in test [3] it was 16.9%; in test [4], -3.95%; in test [5] it was 47.6%; in test [6], 50.9%.
With `O=C(CN1CCCC1)Nc1ccc2c(c1)C1Oc3ccccc3CC1CO2` (stereo not given), the growth inhibition in test [1] is 7.65%; in test [2], 4.2%; in test [3], 5.55%; in test [4] it was 11.6%; in test [5] it was -12.7%; in test [6], 30.6%.
Regarding `O=C(NCC(CC(NC(=O)c1ccccc1)C(=O)O)NC(=O)c1ccccc1)c1ccccc1` (stereo not given), the growth inhibition in test [1] is -20.5%; in test [2], -4.85%; in test [3], -11.4%; in test [4] it was 16%; in test [5] it was -5.9%; in test [6], 0.9%.
As for `CN(CCN1CCOCC1)C(c1ccccc1)c1ccccc1`, the growth inhibition is 83.7% (active) in test [1]; 66.3% in test [2]; 87.9% (active) in test [3]; 61.8% in test [4]; 52.4% in test [5]; 67.4% in test [6].
With `O=S(=O)(c1ccccc1)c1ccc(CBr)cc1`, the growth inhibition in test [1] was 16.1%; in test [2] it was 1.85%; in test [3], -10.4%; in test [4] it was 17.5%; in test [5], -2.55%; in test [6], -8.9%.
Regarding `CC(O)C1OC(=O)C(O)C1O` (stereo not given), the growth inhibition in test [1] is -0.75%; in test [2], 4.95%; in test [3] it was -14.8%; in test [4] it was -5.9%; in test [5], 5.95%; in test [6] it was -6.05%.
Regarding `CC1(C)CC([NH-])(C(=O)O)CC(C)(C)N1O.CC1(C)CC([NH-])(C(=O)O)CC(C)(C)N1O.[Cu+2]`, the growth inhibition was 27.6% in test [1]; -17.9% in test [2]; 16.5% in test [3]; -20.3% in test [4]; 0.7% in test [5]; 4.55% in test [6].
For the molecule `CN1C(=O)C(O)(CC(=O)c2ccccc2)c2ccccc21` (stereo not given), the growth inhibition in test [1] is 0.15%; in test [2], 17.7%; in test [3] it was 3.3%; in test [4], -23.9%; in test [5], 23.4%; in test [6] it was -5.65%.
`CCOC(=O)/C(Cc1ccc2c(c1)OCO2)=N\O`: the growth inhibition in test [1] is -3.05%; in test [2], -16.1%; in test [3] it was -12.9%; in test [4] it was -2.25%; in test [5] it was 2.25%; in test [6] it was -1.1%.
Turning to `CN=C(N)NC`, the growth inhibition in test [1] was -0.1%; in test [2], 2.45%; in test [3], 15.1%; in test [4], 24.1%; in test [5] it was 8.55%; in test [6], 20.1%.
Turning to `Cc1ccc(OC(=O)NC(C)(C)C)cc1`, the growth inhibition is 0.8% in test [1]; -18.9% in test [2]; 11.2% in test [3]; -35.1% in test [4]; 11.8% in test [5]; -12.5% in test [6].
Regarding `CCOC(=O)CCC(NC(=O)c1ccc(Nc2cnc3cc(C(F)(F)F)ccc3n2)cc1)C(=O)OCC` (stereo not given), the growth inhibition is 0.1% in test [1]; -12.8% in test [2]; -5.85% in test [3]; 19.9% in test [4]; 3.4% in test [5]; -4.65% in test [6].
Take `CC(=O)OC1COC([n+]2cccc(C(N)=O)c2)C(OC(C)=O)C1OC(C)=O` (stereo not given): the growth inhibition was -36.5% in test [1]; -22.7% in test [2]; -25.9% in test [3]; -32.6% in test [4]; -9.95% in test [5]; -20% in test [6].
Regarding `O=CNCCc1ccc2c(c1)[nH]c1ccccc12`, the growth inhibition in test [1] was 8.45%; in test [2], 16.1%; in test [3] it was 12.9%; in test [4] it was -11.3%; in test [5] it was -13.2%; in test [6] it was 20.6%.
Turning to `CN1C(=O)C(=O)C(c2ccccc2)(c2ccccc2)C1=O`, the growth inhibition in test [1] was 9.45%; in test [2] it was -4.55%; in test [3], 12.4%; in test [4], -53.2%; in test [5], 8.75%; in test [6], -10.8%.
Turning to `CN(C)S(=O)(=O)c1c(N)ncn1C`, the growth inhibition in test [1] is 12.7%; in test [2], 6.85%; in test [3], -9.1%; in test [4], 7.25%; in test [5], 9.65%; in test [6], 5%.
On to `OCc1c(CO)c(-c2ccc(Cl)cc2)n2c1CCC2`, for which the growth inhibition was 29.4% in test [1]; -15% in test [2]; 8.4% in test [3]; 29.2% in test [4]; -6.35% in test [5]; 34.5% in test [6].
With `CN(CC(=O)O)Cc1oc(CO)cc(=O)c1O`, the growth inhibition was -9.45% in test [1]; -9.5% in test [2]; -6.1% in test [3]; -37.5% in test [4]; -40% in test [5]; -14.3% in test [6].
`O=C1c2[nH]c3ccccc3c2CN1CCc1ccccc1`: the growth inhibition in test [1] was -2.4%; in test [2], -15.9%; in test [3], 4.7%; in test [4], -14.5%; in test [5], -4.45%; in test [6], -5.1%.
